The source made the active and inactive calls.
Experiments:
[1] = test system: Plasmodium falciparum Sir2 (PF13_0152, Sir2A); assay: pfSir2 binders on small-molecule microarrays, primary screen, biochemical, small-molecule microarray, 635 nm fluorescence (AID 1098); settings: small-molecule microarray binding, fluorescence 635 nm; higher = more signal;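 note: score merges spot fluorescence intensity with its signal-to-noise ratio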
[2] = small-molecule microarray binders of probe aDKK1, primary screen, biochemical, biotinylated probe, 635/667 nm fluorescence (AID 1099); settings: higher = more signal;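 note: score merges 667nm spot fluorescence with signal to noise across triplicate slides; reference of the scale not given here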
[3] = small-molecule microarray binders of probe aCHRDL2, primary screen, biochemical, biotinylated probe, 635/667 nm fluorescence (AID 1100); settings: higher = more signal
[4] = splicing luciferase reporter signal modulators, primary screen, spliceosome inhibition project, cell-based, HEK293, splice +/- reporter (AID 1101); settings: luminescence, 24 h, higher = more signal, called active from +8 up or from −8 down;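 note: HEK293 cells carrying a splicing-competent luciferase reporter gene; test concentration not given here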
[5] = target: Fibroblast growth factor 10 (Homo sapiens) (UniProt O15520); assay: FGF10 binders on small-molecule microarrays, primary screen, biochemical, small-molecule microarray, 635 nm fluorescence (AID 1102); settings: FGF10 binding, fluorescence 635 nm, higher = more signal
Fibroblast growth factor 10 (Homo sapiens), sequence (O15520 whole entry, looked up): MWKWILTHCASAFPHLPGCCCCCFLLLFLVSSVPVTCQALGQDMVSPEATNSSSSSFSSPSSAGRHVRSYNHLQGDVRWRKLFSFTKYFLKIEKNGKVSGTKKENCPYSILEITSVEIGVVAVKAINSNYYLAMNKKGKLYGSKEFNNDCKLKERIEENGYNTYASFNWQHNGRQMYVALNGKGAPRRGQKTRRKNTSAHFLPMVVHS

[6] = test system: glycogen synthase kinase-3 (GSK3A per assay name; protocol says GSK3B); assay: GSK3 binders on small-molecule microarrays, primary screen, biochemical, small-molecule microarray, 635 nm fluorescence, GSK3A (AID 1103); settings: small-molecule microarray binding, fluorescence 635 nm; higher = more signal; note: the record names both GSK3A and GSK3B
[7] = target: Epidermal growth factor receptor (Homo sapiens) (UniProt P00533); assay: EGFR binders on small-molecule microarrays, primary screen, biochemical, small-molecule microarray, 635 nm fluorescence (AID 1104); settings: EGFR binding, higher = more signal;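 note: score merges 667 nm emission intensity with spot signal to noise over triplicate slides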
Epidermal growth factor receptor (Homo sapiens), sequence (P00533 whole entry, looked up): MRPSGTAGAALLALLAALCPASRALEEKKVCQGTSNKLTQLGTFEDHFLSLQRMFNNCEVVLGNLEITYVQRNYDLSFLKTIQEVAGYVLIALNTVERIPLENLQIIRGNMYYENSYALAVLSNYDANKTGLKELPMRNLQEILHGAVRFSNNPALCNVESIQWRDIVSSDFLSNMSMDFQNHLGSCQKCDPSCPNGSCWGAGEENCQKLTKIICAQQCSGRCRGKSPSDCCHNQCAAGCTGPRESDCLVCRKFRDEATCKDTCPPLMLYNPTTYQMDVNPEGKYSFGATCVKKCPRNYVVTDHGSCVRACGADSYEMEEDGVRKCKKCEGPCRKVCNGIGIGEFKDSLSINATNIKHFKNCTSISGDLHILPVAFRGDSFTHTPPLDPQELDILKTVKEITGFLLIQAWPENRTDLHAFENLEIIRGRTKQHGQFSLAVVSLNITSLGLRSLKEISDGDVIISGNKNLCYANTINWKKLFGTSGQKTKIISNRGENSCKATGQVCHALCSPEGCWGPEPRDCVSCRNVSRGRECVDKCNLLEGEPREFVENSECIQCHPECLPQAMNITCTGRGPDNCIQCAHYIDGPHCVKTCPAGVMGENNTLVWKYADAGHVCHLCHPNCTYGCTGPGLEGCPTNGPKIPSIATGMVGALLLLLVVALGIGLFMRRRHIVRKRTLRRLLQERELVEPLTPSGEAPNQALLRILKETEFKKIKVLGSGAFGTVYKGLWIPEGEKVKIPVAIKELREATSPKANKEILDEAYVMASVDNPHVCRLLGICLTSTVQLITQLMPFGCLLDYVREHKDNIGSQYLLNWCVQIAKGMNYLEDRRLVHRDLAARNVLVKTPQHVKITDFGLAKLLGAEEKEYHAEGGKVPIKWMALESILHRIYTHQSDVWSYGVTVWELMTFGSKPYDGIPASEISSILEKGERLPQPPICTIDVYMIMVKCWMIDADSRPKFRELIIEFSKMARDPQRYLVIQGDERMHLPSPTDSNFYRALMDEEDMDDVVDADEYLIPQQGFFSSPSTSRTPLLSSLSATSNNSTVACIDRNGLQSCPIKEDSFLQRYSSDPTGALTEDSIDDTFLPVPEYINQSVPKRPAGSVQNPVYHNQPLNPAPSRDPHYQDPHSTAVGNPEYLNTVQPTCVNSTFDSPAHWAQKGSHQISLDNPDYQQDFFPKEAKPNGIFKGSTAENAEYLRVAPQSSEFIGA

[8] = target: Follistatin-related protein 3 (Homo sapiens) (UniProt O95633); assay: FSTL3 binders on small-molecule microarrays, primary screen, biochemical, small-molecule microarray, 635 nm fluorescence (AID 1105); settings: FSTL3 binding, higher = more signal;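 note: score merges emission near 667 nm and signal to noise per printed spot across three slides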
Follistatin-related protein 3 (Homo sapiens), sequence (O95633 whole entry, looked up): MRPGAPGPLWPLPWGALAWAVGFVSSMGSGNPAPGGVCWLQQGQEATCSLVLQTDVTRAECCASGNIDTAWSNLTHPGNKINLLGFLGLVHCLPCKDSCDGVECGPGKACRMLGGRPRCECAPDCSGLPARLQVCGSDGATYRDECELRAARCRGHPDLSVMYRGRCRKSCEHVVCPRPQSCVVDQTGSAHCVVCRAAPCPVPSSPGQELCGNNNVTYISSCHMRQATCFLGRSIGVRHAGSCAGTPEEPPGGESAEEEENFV

[9] = target: Dickkopf-related protein 1 (Homo sapiens) (UniProt O94907); assay: DKK1 binders on small-molecule microarrays, primary screen, biochemical, small-molecule microarray, 635 nm fluorescence scan (AID 1106); settings: DKK1 binding, higher = more signal;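 note: score merges emission near 667 nm with signal to noise over three replicate slides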
Dickkopf-related protein 1 (Homo sapiens), sequence (O94907 whole entry, looked up): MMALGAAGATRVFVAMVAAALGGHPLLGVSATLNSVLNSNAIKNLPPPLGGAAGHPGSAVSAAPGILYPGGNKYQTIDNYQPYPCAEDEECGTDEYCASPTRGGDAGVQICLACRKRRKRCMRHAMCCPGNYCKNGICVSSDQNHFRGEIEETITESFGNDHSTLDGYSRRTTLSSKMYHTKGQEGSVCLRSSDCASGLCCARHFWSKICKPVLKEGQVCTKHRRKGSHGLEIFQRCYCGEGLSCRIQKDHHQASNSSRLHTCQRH

[10] = test system: Inhibin beta A chain (activin A); assay: INHBA (activin A) binders on microarrays, primary screen, biochemical, small-molecule microarray, 635 nm fluorescence scan (AID 1107); settings: small-molecule microarray binding, higher = more signal;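 note: mouse activin A protein probed at 4.33 µg/mL on printed slides; score merges bound-protein fluorescence near 667 nm with spot signal-to-noise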

| Structure (SMILES) | composite z-score [1] | composite z-score [2] | composite z-score [3] | z-score [4] | composite z-score [5] | composite z-score [6] | composite z-score [7] | composite z-score [8] | composite z-score [9] | composite z-score [10] |
| --- | --- | --- | --- | --- | --- | --- | --- | --- | --- | --- |
| CCOC(=O)[C@H](Cc1ccccc1)NC(=O)CCC1CC(OC(=O)NCCc2ccc(F)cc2)CC2(CCCC(COC(=O)NCc3cccc(C(F)(F)F)c3)O2)O1 (stereo not given in full) | 0.863 | -0.139 | -0.311 | -0.891 (inactive) | 0.904 | 1.06 | 0.818 | 0.786 | 0.484 | -0.335 |
| COc1cccc([C@H]2Oc3ccc(OC)cc3C(=NO[C@@H](C)c3cc(-c4c(C)cc(C)cc4C)no3)[C@@H]2O)c1 | 0.288 | 0.838 | 1.53 | -0.328 (inactive) | -1.66 | -0.532 | -2.38 | -1.99 | -3.26 | 0.313 |
| O=C1CCCC=C1C(O)COCc1ccccc1 (stereo not given) | 0.179 | -0.32 | -0.344 | -0.0937 (inactive) | -0.146 | -1.62 | -0.137 | -0.171 | -0.126 | 0.53 |
| COC(=O)[C@H](CCSC)NC(=O)CC=C[C@@H](C)CO | -0.0481 | -0.34 | -1.47 | -0.0982 (inactive) | 1.26 | 1.28 | 1.53 | 1.46 | 1.97 | -1.91 |
| CCN1C(=O)[C@H]2[C@H]3[C@H](O)[C@H](O)CC(=NOCC=C(C)CCC=C(C)C)[C@@H]3CC[C@H]2C1=O | 0.882 | -0.214 | -0.717 | 0.486 (inactive) | 1.21 | 0.938 | 1.53 | 0.972 | 1.16 | 1.18 |
| COc1ccc(COC(=O)NN=C2C[C@@H](O)[C@@H](O)[C@@H]3[C@@H]4C(=O)N(C[C@@H]5CCCO5)C(=O)[C@@H]4CC[C@H]23)cc1 | -0.321 | 1 | 1.26 | 0.0734 (inactive) | -0.494 | -0.797 | -0.211 | -1 | -0.746 | 0.229 |
| C=C(C)C(=O)OC[C@H]1CN2[C@@H](CC[C@@H](C)[C@@H]2c2ccc(Br)cc2)C(=O)O1 | 0.789 | -0.366 | -0.264 | -0.286 (inactive) | 0.261 | 0.179 | 0.135 | -0.214 | 0.302 | 1.26 |
| CCN(CC)CC(O)CN1CCCCc2nc(C)c(C)cc21 (stereo not given) | -0.145 | -0.33 | -0.485 | -1.7 (inactive) | 0.507 | 0.709 | 0.256 | 0.42 | 0.701 | 0.29 |
| COC(=O)[C@@H]1CC[C@H](C)[C@@H](c2ccc(Br)cc2)N1C[C@H](O)CN=[N+]=[N-] | 0.0722 | -0.234 | 0.0248 | -0.812 (inactive) | 0.248 | -0.154 | 0.385 | -0.347 | -0.148 | 0.616 |
| CC(=O)OC[C@H]1O[C@H](CC=NO[C@H](C)c2cn([C@@H]3COC[C@H]3O)nn2)C=C[C@@H]1OC(C)=O | 0.197 | -0.185 | -0.434 | -1.06 (inactive) | 0.172 | 0.0915 | 0.476 | 0.255 | 1.1 | 0.257 |
| CCOC(=O)[C@H](Cc1ccccc1)NC(=O)CCC1CC(OC(=O)NCCc2ccc(F)cc2)CC2(CCCC(COC(=O)NCCOc3ccccc3)O2)O1 (stereo not given in full) | 0.87 | -0.119 | -0.442 | -0.421 (inactive) | 0.979 | 1.28 | 0.597 | 1.31 | 1.05 | -0.155 |
| CCN1C(=O)[C@H]2[C@H]3[C@H](O)[C@H](O)CC(=NNC(=O)OCc4ccccc4)[C@H]3CC[C@H]2C1=O | -0.0508 | 0.0829 | 0.877 | -0.45 (inactive) | 0.186 | -0.493 | -0.198 | -0.0353 | -0.26 | 0.0251 |
| CCN1C(=O)[C@H]2[C@H]3[C@H](O)[C@H](O)CC(=NOC(C)CN4CCCc5nc(C)c(C)cc54)[C@@H]3CC[C@H]2C1=O (stereo not given in full) | 0.333 | 0.0478 | -0.598 | 0.189 (inactive) | 0.784 | 0.901 | 0.692 | 0.783 | 0.713 | 0.907 |
| COc1ccc(O[C@H]2C=C[C@@H](C#Cc3ccccc3)O[C@@H]2CO)cc1 | 0.544 | -0.139 | -0.253 | 1.45 (inactive) | 0.535 | -0.139 | 0.316 | -0.0229 | 0.377 | 1.08 |
| COc1ccc(COC(=O)NN=C2C[C@@H](O)[C@@H](O)[C@@H]3[C@@H]4C(=O)N([C@@H](C)c5ccccc5)C(=O)[C@@H]4CC[C@H]23)cc1 | -0.25 | -0.121 | 1.4 | 0.445 (inactive) | -0.227 | -0.721 | -0.587 | -0.131 | -0.769 | 0.541 |
| C[C@H]1CC[C@H]2C(=O)O[C@H](CO)CN2[C@@H]1c1ccc(Br)cc1 | -0.233 | -0.198 | -0.372 | -0.202 (inactive) | -0.111 | -0.348 | 0.0844 | -0.378 | -0.106 | 0.829 |
| C#CCCCON=C1[C@H]2CCn3c(=O)n([C@@H](CC)c4ccccc4)c(=O)n3[C@H]2[C@H](O)[C@@H]2O[C@H]12 | 1.1 | -0.175 | -0.317 | 6.03 (inactive) | 0.581 | -0.51 | 0.179 | 0.34 | 0.209 | 0.228 |
| CCN1C(=O)[C@H]2[C@H]3[C@H](O)[C@H](O)CC(=NO[C@@H](C)c4cc(-c5c(C)cc(C)cc5C)no4)[C@@H]3CC[C@H]2C1=O | 0.808 | 0.101 | -0.239 | -0.111 (inactive) | 0.841 | 1.24 | 0.451 | 1.18 | 0.647 | -0.989 |
| CCOC(=O)[C@H](Cc1ccccc1)NC(=O)CCC1CC(OC(=O)NCc2cccc3ccccc23)CC2(CCCC(COC(=O)NCC3CCCCC3)O2)O1 (stereo not given in full) | 0.889 | -0.21 | -0.53 | -0.815 (inactive) | 0.781 | 0.805 | 0.604 | 0.872 | 0.795 | 0.381 |
| COc1ccc(COC(=O)NN=C2C[C@@H](O)[C@@H](O)[C@@H]3[C@@H]4C(=O)N(C(C)(C)C)C(=O)[C@@H]4CC[C@@H]23)cc1 | 0.182 | -0.163 | -0.64 | 0.992 (inactive) | 0.189 | 0.787 | 0.314 | 0.967 | 1.16 | -0.105 |
| CCOC(=O)[C@H](CC(C)C)NC(=O)CCC1CC(OC(=O)NCc2ccc3c(c2)OCO3)CC2(CCCC(COC(=O)NCCc3ccc(Cl)cc3)O2)O1 (stereo not given in full) | 0.193 | -0.0218 | -0.514 | 0.0274 (inactive) | 0.525 | 0.293 | 0.199 | 0.829 | 0.96 | 0.101 |
| CC(CCN1CCCc2nc(C)c(C)cc21)=NOC[C@@H](C)[C@H](OCc1ccccc1)C(C)C | -0.438 | -0.359 | -0.623 | -0.81 (inactive) | -0.569 | -0.715 | -0.771 | -0.413 | -0.265 | 0.356 |
| CO[C@H]1C[C@@H]2C[C@H](O)CC(CC(=O)O[C@@H](C=CCC(C)C)C[C@@H]3CC[C@H](C)[C@@H](C1)O3)O2 | 1.02 | -0.205 | -0.594 | -0.278 (inactive) | 0.682 | 1.29 | 0.595 | 0.808 | 1.13 | 0.0531 |
| COC(=O)[C@H](C)NC(=O)CCC1CC(OC(=O)NCCc2ccc(F)cc2)CC2(CCCC(COC(=O)NCCc3ccccc3OC)O2)O1 (stereo not given in full) | 0.557 | -0.0554 | -0.494 | -0.221 (inactive) | 1.11 | 1.05 | 0.484 | 1.16 | 1.26 | 0.176 |
| C#CCCCON=C1[C@H]2CCn3c(=O)n(Cc4cc5c(cc4Cl)OCO5)c(=O)n3[C@H]2[C@H](O)[C@@H]2O[C@H]12 | 0.216 | -0.23 | -0.648 | -0.0845 (inactive) | 0.914 | 0.557 | 0.664 | 0.641 | 0.541 | 0.0951 |
| O=C1[C@H]2[C@H]3[C@H](O)[C@H](O)CC(=NOCc4ccccc4)[C@@H]3CC[C@H]2C(=O)N1c1cccc(Oc2ccccc2)c1 | 1.03 | -0.173 | -0.186 | -0.055 (inactive) | 0.485 | 0.38 | 0.201 | 0.48 | 0.0072 | -0.202 |
| O=C1C[C@@H](O)[C@@H](O)[C@@H]2[C@@H]3C(=O)N(Cc4ccccc4)C(=O)[C@@H]3CC[C@H]12 | 0.465 | -0.0382 | -0.506 | -0.0414 (inactive) | 0.56 | 0.331 | 0.564 | 0.643 | 0.608 | 0.3 |

From PubChem BioAssay
